Measured values as given in the supplement of paper PMC13380429.

tested on: Vero E6 infected with SARS-CoV-2; test: SARS-CoV-2 infection rate relative to infected DMSO; higher = more infection, active = 60 or less; settings: 24 h

| Structure (SMILES) | SARS-CoV-2 infection rate |
| --- | --- |
| CN1C[C@@H]2C[C@H]1CN2c1cc2c(cc1F)c(=O)c(C(=O)O)cn2C1CC1 [danofloxacin] (10 µM) | 100% (inactive) |
| Cc1cc(Nc2cc(C)c(C#N)c(N[C@@H](C)CCCC(C)(C)O)n2)n[nH]1 (10 µM) | 113% (inactive) |
| NS(=O)(=O)OC[C@@H]1C[C@@H](n2ccc3c(N[C@H]4CCc5ccccc54)ncnc32)C[C@@H]1O [pevonedistat] (0.833333 µM) | 110% (inactive) |
| Cc1cccc(-c2n[nH]cc2-c2ccc3ncccc3n2)n1 [repsox] (10 µM) | 97% (inactive) |
| O=C(NCC(=O)N1CC[C@H](N[C@H]2CC[C@@](O)(c3ccc(-c4ncccn4)cn3)CC2)C1)c1cccc(C(F)(F)F)c1 (10 µM) | 106% (inactive) |
| CC(C)(C)OC(=O)c1ncn2c1[C@@H]1CCCN1C(=O)c1c(Br)cccc1-2 [bretazenil] (10 µM) | 101% (inactive) |
| CCCN(CCC)C(=O)C1=Cc2ccc(-c3ccc(C(=O)N4CCCC4)cc3)cc2N=C(N)C1 [motolimod] (10 µM) | 93% (inactive) |
| C#C[C@]1(O)CC[C@H]2[C@@H]3CCC4=CC(=O)CC[C@@H]4[C@H]3CC[C@@]21CC [norgestrel] (10 µM) | 102% (inactive) |
| [N-]=[N+]=N[C@]1(CO)O[C@@H](n2ccc(N)nc2=O)[C@H](O)[C@@H]1O (10 µM) | 109% (inactive) |
| C[S+]([O-])CCCCN=C=S (stereo not given) [sulforaphane] (10 µM) | 6.5% (active) |
| NC(=O)CN1CC[C@@H](NC(=O)[C@@H]2CCCN2)C1=O (10 µM) | 110% (inactive) |
| CC[C@@H](C)Nc1cc(C(=O)N[C@H]2C[C@H]3CC[C@@H](C2)N3c2ccc(C(=O)C3CC3)cn2)c(C)cc1C(N)=O (10 µM) | 98.5% (inactive) |
| C[C@H](Nc1ncnc2nc[nH]c12)c1cc2cccc(Cl)c2c(=O)n1-c1ccccc1 [duvelisib] (0.833333 µM) | 99% (inactive) |
| CCC(CC)(NC(=O)C(C)C)C(=O)N[C@@H](CCCNC(=N)N)C(=O)NC1(C(=O)NC(c2ccc(F)cc2)c2ccc(F)cc2)CCCC1 (10 µM) | 116% (inactive) |
| O=C(O)COC(=O)Cc1ccccc1Nc1c(Cl)cccc1Cl [aceclofenac] (10 µM) | 110% (inactive) |
| CC(C)(C)CC(=O)Nc1c(F)cc(C(=O)/N=c2\sccn2COP(=O)(O)O)cc1F (10 µM) | 93.5% (inactive) |
| O=C(O)COc1ccc(/C=C2\SC(=O)NC2=O)cc1 (10 µM) | 97% (inactive) |
| N[C@@H]1[C@H]2CN(c3nc4c(cc3F)c(=O)c(C(=O)O)cn4-c3ccc(F)cc3F)C[C@@H]12 [trovafloxacin] (10 µM) | 108% (inactive) |
| N=C(N)SCCc1c[nH]cn1 [imetit] (10 µM) | 106% (inactive) |
| O=C(Nc1ccccc1)N1CCN(c2nc(-c3ccccc3)ns2)CC1 (10 µM) | 112% (inactive) |

| Structure (SMILES) | SARS-CoV-2 infection rate |
| --- | --- |
| O=C(CCCN1CCC2(CC1)C(=O)NCN2c1ccccc1)c1ccc(F)cc1 [spiperone] (10 µM) | 22% (active) |
| CNc1nc(-c2ccc3c(N)n[nH]c3c2)cc(N2C[C@@H](C(=O)NC3CCCCC3)CC[C@H]2C)n1 (0.833333 µM) | 106% (inactive) |
| CN[C@@H]1[C@@H](O[C@H]2O[C@H](CO)[C@@H](N)[C@H](O)[C@H]2O)O[C@H]2C[C@@H](N)[C@@H](O[C@H]3[C@H](O)[C@@H](O)[C@H](N)C[C@@H]3N)O[C@@H]2[C@@H]1O [apramycin] (10 µM) | 98% (inactive) |
| O=C1CC[C@@]2(O)[C@H]3Cc4ccc(O)c5c4[C@@]2(CCN3CC2CC2)[C@H]1O5 (10 µM) | 106% (inactive) |
| Nc1nc(NC2CC2)c2ncn([C@H]3C=C[C@@H](CO)C3)c2n1 (10 µM) | 102% (inactive) |
| Cn1cc(C2=C(c3ccc(Cl)cc3Cl)C(=O)NC2=O)c2ccccc21 (10 µM) | 102% (inactive) |
| CC1(C)O[C@@H]2[C@@H](CO[C@@]3(COS(N)(=O)=O)OC(C)(C)O[C@@H]23)O1 [topiramate] (10 µM) | 102% (inactive) |
| O=c1c(-c2ccc(O)cc2)coc2cc(O)ccc12 [daidzein] (10 µM) | 95% (inactive) |
| CCCCc1oc2ccc(NS(C)(=O)=O)cc2c1C(=O)c1ccc(OCCCN(CCCC)CCCC)cc1 [dronedarone] (0.833333 µM) | 116% (inactive) |
| O=C1NC(=O)/C(=C/c2ccc3c(c2)OC(F)(F)O3)S1 (10 µM) | 106% (inactive) |
| CN[C@H]1C(=O)N[C@@H]2Cc3ccc(cc3)Oc3cc4cc(c3O[C@@H]3O[C@H](C(=O)O)[C@@H](O)[C@H](O)[C@H]3NC(=O)CCCCCCCCC(C)C)Oc3ccc(cc3Cl)[C@@H](O)[C@@H]3NC(=O)[C@H](NC(=O)[C@@H]4NC(=O)[C@@H](NC2=O)c2cc(cc(O)c2Cl)Oc2cc1ccc2O)c1ccc(O)c(c1)-c1c(O[C@H]2O[C@H](CO)[C@@H](O)[C@H](O)[C@@H]2O)cc(O)cc1[C@@H](C(=O)NCCCN(C)C)NC3=O [dalbavancin] (10 µM) | 113% (inactive) |
| CCCC(=O)C1(c2ccccc2)CCN(C(=O)[C@@H](Cc2ccc(OC)cc2)NC(=O)[C@@H](N)Cc2cncn2C)CC1 (10 µM) | 98% (inactive) |
| O=C1NC(=O)C(c2ccccc2[N+](=O)[O-])=C1Nc1ccc(O)c(Cl)c1 (10 µM) | 114% (inactive) |
| C=CC(=O)N1CCC[C@@H](n2nc(-c3ccc(Oc4ccccc4)cc3)c3c(N)ncnc32)C1 [ibrutinib] (10 µM) | 109% (inactive) |
| Cc1ccc(C[N+](C)(C)C)o1 [5-methylfurmethiodide] (10 µM) | 117% (inactive) |
| NS(=O)(=O)c1cc2c(cc1Cl)NCNS2(=O)=O [hydrochlorothiazide] (10 µM) | 110% (inactive) |
| Oc1nc(O)c2cn[nH]c2n1 [oxypurinol] (10 µM) | 111% (inactive) |
| CNCC[C@H](Oc1cccc2ccccc12)c1cccs1 [duloxetine] (10 µM) | 47% (active) |
| O=C(c1ccc(Cl)cc1)N(Cc1ccccc1)C1CCCCC1 (10 µM) | 103% (inactive) |
| O=S(=O)(O)c1cc(I)c(O)c2ncccc12 [chiniofon] (10 µM) | 102% (inactive) |
